High-throughput results deposited in PubChem by The Scripps Research Institute Molecular Screening Center.
GPR151 activ – activators of human GPR151; activation, % at 11.2 µM; hit rate 1% among 650,000; Q8TDV0; AID 1508602; PathHunter beta-arrestin GPR151 cells, luminescence; in the data active = activation above about 4.9%
Target sequence (Q8TDV0 whole entry, looked up): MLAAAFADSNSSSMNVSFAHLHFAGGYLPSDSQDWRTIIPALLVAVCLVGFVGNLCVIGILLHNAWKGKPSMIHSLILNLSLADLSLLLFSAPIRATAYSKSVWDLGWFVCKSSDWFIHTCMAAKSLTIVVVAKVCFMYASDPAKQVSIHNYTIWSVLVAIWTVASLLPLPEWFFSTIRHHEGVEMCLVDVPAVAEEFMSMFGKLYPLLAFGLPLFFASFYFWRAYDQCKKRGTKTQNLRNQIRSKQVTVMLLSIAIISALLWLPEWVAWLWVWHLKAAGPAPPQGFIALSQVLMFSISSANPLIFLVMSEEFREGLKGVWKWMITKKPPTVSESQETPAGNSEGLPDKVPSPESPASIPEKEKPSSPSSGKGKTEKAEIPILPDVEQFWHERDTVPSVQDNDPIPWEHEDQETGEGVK
MITF primary – human MITF inhibition, primary screen; O75030; AlphaScreen MITF homodimerization, bead proximity signal; inhibition, % at 2.6 µM; hit rate 0.91% among 650,000; AID 1259374; in the data active = inhibition above about 50%
FBW7 activator – activators of human E3 ligase FBW7 | AlphaScreen FBW7–phospho-cyclin E peptide binding, activator screen | Q969H0 | hit rate 0.13% among 650,000 | normalized activity (activation), % at 26.1 µM; in the data active = normalized activity above about 1.9%;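 note: purified mutant Fbw7 with reduced substrate affinity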
TEAD-YAP block – TEAD-YAP interaction inhibition. hit rate 1.4% among 640,000. HEK-TIYL cells, TEAD-Gal4/YAP UAS-luciferase luminescence. inhibition, % at 9.12 µM. AID 1259422; in the data active = inhibition above about 32%
Each line names hits and unclear results; the compound was inactive in the other large screens. Rows were chosen to be rich in hits. Some 3.4% of all compounds tested hit in one or more screens of this group.

O=C(NCc1nnc(SCc2cccc(F)c2)o1)c1ccccc1	TEAD-YAP block 56
O=C(O)CCCN1C(=O)/C(=C/c2cc([N+](=O)[O-])ccc2O)SC1=S	none
COc1cccc2sc(Nc3nc(-c4ccccn4)cs3)nc12	TEAD-YAP block 63.3
Cc1cc(N2CCCC2)c(C)cc1/C=C\[N+](=O)[O-]	TEAD-YAP block 54
COc1cccc(/C=N/NC(=O)c2cccc(Cn3nc(C)cc3C)c2)c1O	MITF primary 57
COc1cccc2sc(N3CCc4ccccc4C3)nc12	none
O=C(c1ccco1)N1CCN(c2ncc(-c3cccnc3)n3ccnc23)CC1	FBW7 activator 2.3
CCC(=O)Nc1ccc2oc(-c3cccc(Br)c3)nc2c1	TEAD-YAP block 57
Cc1ccc(-c2csc3ncnc(OCC(=O)NC(=O)NC4CCCC4)c23)cc1	none
CC(C)(C)c1ccc(C(=O)Nc2nc3ccccc3s2)cc1	TEAD-YAP block 39.2
COc1cccc(C(=O)/C=C/Nc2cccc(O)c2)c1	TEAD-YAP block 97.4
CC(C)[C@@H](Cn1nc(-c2cccs2)ccc1=O)NC(=O)c1ccco1	none
Nc1ncc(Cc2ccccc2)s1	none
CCCc1cc(C(=O)OC)c(NC(=O)c2cccc(OC)c2OC)s1	none
COc1ccc(Nc2nc(N)c3ccccc3n2)cc1	TEAD-YAP block 73
COc1ccc(-c2csc(NC(=O)c3cc(Cl)ccc3[N+](=O)[O-])n2)cc1C	TEAD-YAP block 53
CCOC(=O)c1c(N)sc(-c2ccccc2)c1Cc1ccccc1	none
Cc1[nH]ncc1-c1ccc(NC(=O)C2COc3ccccc3C2)cc1 (stereo not drawn)	TEAD-YAP block 41.4
NC(N)=NC(N)=Nc1cccc([N+](=O)[O-])c1	none
O=C(Cc1ccc(Br)cc1)Nc1ccncc1	TEAD-YAP block 50
CCSCCOC(=O)C1=C(C)NC2=C(C(=O)CCC2)C1c1ccc(Br)cc1 (stereo not drawn)	FBW7 activator 2.0
CCn1c(COc2ccc(Cl)c3cccnc23)nnc1SCC(=O)O	none
Cc1ccc(-c2csc3c(=O)n(CC(=O)NCc4ccc(Cl)cc4)cnc23)cc1	none
COc1ccc2c(c1)CC(C(=O)Nc1ccc(-c3cn[nH]n3)cc1)CO2 (stereo not drawn)	FBW7 activator 5.9
CCOC(=O)C(NC(=O)c1c[nH]c2ccc(S(=O)(=O)N(C)C3CCCCC3)cc2c1=O)C(=O)OCC	none
Clc1cccc(CN2CCN(CC3CC=CCC3)CC2)c1 (stereo not drawn)	none
CC(C)(C)C(=O)Nc1ccc(C(=O)Nc2cccc(O)c2)cc1	TEAD-YAP block 64
COc1ccc(OC)c(C2C(C#N)=C(N)OC3=C2C(=O)CC(c2ccccc2)C3)c1 (stereo not drawn)	TEAD-YAP block 47
Cn1c(C(=O)O)c(CC(=O)NCC2COc3ccccc3O2)c2ccccc21 (stereo not drawn)	none
C#CCSc1nc(-c2ccccc2)cc(-c2ccc(OC)cc2)c1C#N	none
Cc1ccccc1NC(=O)c1sc2nc3c(cc2c1N)C(=O)CCC3	TEAD-YAP block 39
COC(=O)C1=C(C)N(Cc2ccco2)C(=O)/C1=C\c1cccc([N+](=O)[O-])c1	none
CCOC(=O)C1=CN(C)C=C(C(=O)OCC)C1c1ccccc1OCC	none
COc1ccc(C2C=C(c3ccc(Br)cc3)Nc3nc4ccccc4n32)cc1 (stereo not drawn)	none
CCC(C)C1N=C2c3ccccc3N=C(SCC(=O)c3ccc(O)c(O)c3)N2C1=O (stereo not drawn)	MITF primary 61
CN1C(=O)C(C)(C)COc2cc(NC(=O)Nc3ccc4c(c3)OCO4)ccc21	none
Cc1n[nH]c(=O)nc1N/N=C/c1ccc(O)cc1O	MITF primary 97, TEAD-YAP block 42
O=C(O)C1C2CC=CC2c2cc(Oc3ccccc3)cc3c2N1CC1CC=CC31 (stereo not drawn)	FBW7 activator 2.3
O=C1OC(c2ccc(Cl)cc2)=N/C1=C/c1ccccc1OC(=O)c1ccc(Br)cc1	none
O=C(CCN1C(=O)C2C3C=CC(C3)C2C1=O)Nc1nc(-c2ccccc2)cs1 (stereo not drawn)	none
COc1ccc2c(c1)-c1cc(Cl)ccc1S(=O)(=O)N2S(=O)(=O)c1ccc(C)cc1	none
CCS(=O)(=O)c1ncc(Cl)c(C(=O)Nc2ccc(C)c(C)c2)n1	TEAD-YAP block 35
CC(=O)Nc1ccc(Nc2nc3ccccc3n3nnnc23)cc1	TEAD-YAP block 37.7
COc1cc(C(=O)Nc2sc3c(c2C#N)CCC(C)C3)cc(OC)c1OC (stereo not drawn)	none
COc1cc(CNc2ccc3ncc(-c4cccc(N(C)C)c4)n3n2)cc(OC)c1OC	TEAD-YAP block 49.9
CCOC(=O)N1CCc2c(sc3c2C(=O)NC(/C=C\c2ccccc2)N3)C1 (stereo not drawn)	TEAD-YAP block 51
OCc1ccc(-c2cnn3c(N4CCOCC4)ccnc23)cc1	TEAD-YAP block 42
COc1ccc(Cc2nnc3n2N(C(C)=O)C(c2ccc(C)c(C)c2)=C(C(C)=O)S3)cc1	none
COc1ccc(N2CCN(CC(O)COC(C)(C)C)CC2)cc1 (stereo not drawn)	none
C(=C\c1ccc2ccccc2n1)/c1cccnc1	TEAD-YAP block 77.3
COCCNC(=O)C(=O)Nc1cccc(C(F)(F)F)c1	none
COc1cccc(/C=N/NC(=O)/C(=C/C=C/c2ccccc2)NC(=O)c2ccccc2)c1O	none
COc1cccc(CC(=O)n2nc(N)c3cc4ccc(OC)cc4nc32)c1	none
COc1cccc(/C=N/NC(=O)c2ccc(C(C)(C)C)cc2)c1O	TEAD-YAP block 39
Cc1cc(C)c(C#N)c(SCC(=O)Nc2ccccn2)n1	TEAD-YAP block 86
COc1ccc(OC)c(/C=C2\SC(=Nc3ccc(O)cc3)NC2=O)c1	TEAD-YAP block 54
CC(C)N(C(=O)Cn1c(SCC(=O)N2CCCCCC2)nc2ccccc21)C(C)C	none
CCCS(=O)(=O)N1CCN(Cc2cccnc2)CC1	none
c1ccc(-n2cnc3c(NCc4nc5ccccc5[nH]4)nc(Nc4ccncn4)nc32)cc1	TEAD-YAP block 35.4
CCN(CC)c1cc(-c2ccccn2)nc(-c2ccccn2)n1	MITF primary 113, TEAD-YAP block 86
O=C(NC1CC1)c1ccc(-c2nc(Nc3ccc(Oc4ccccc4)cc3)c3ncn(-c4ccsc4)c3n2)cc1	none
COC(=O)c1cc2sccc2n1CC(=O)c1ccccc1	none
COc1ccccc1NC(=O)Cn1cnc2sc(C(=O)Nc3ccc(F)cc3)c(C)c2c1=O	none
N#Cc1ccc2c(c1)N(Cc1ccccc1F)C(=O)C1CCCN21 (stereo not drawn)	none
CCCNC(=O)c1cccc(Nc2ccc(N3CCOCC3)cc2)n1	none
NC1CCN(c2ccnc(NC(=O)Cc3ccc4c(c3)OCO4)c2)CC1	none
O=c1oc2ccc(Cl)cc2c(=O)n1-c1cccc(C(F)(F)F)c1	TEAD-YAP block 76
COC(=O)C1=C(C)NC2=C(C(=O)CC(c3cccs3)C2)C1c1cc(OC)c(Br)cc1OC (stereo not drawn)	TEAD-YAP block 60.2
CCc1ccc(Nc2nnc(-c3cc4ccc(O)cc4oc3=O)s2)cc1	TEAD-YAP block 34
CCC(Sc1nc2n[nH]c(C)c2c(=N)n1-c1cccc(C)c1)C(=O)N(CC)CC (stereo not drawn)	TEAD-YAP block 39
Cc1ccc(N2C(=O)CC(Sc3nc(-c4ccccc4)ccc3C#N)C2=O)cc1 (stereo not drawn)	none
Nc1nnc(SCC(=O)NCCCCNC(=O)CSc2nnc(N)s2)s1	none
Oc1ccc(/C=N\Nc2nncc(-c3ccccc3)n2)cc1	none
